According to PubChem BioAssay:
For part of these data: Results with a measured potency or affinity are listed apart. Active and inactive are the calls of the source.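 How the source made its calls, unless noted: active means GFP response above 150% of the DMSO level; inconclusive means fewer than 70 events counted for a yeast strain; inactive means the rest.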

Columns and labels:
[1] = target: Cell division control protein 42 homolog (Homo sapiens) (UniProt P60953); assay: inhibition of fluorescent GTP binding to constitutively active Cdc42 – biochemical, multiplex bead flow cytometry, Bodipy-FL-GTP, dose response (AID 1333;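 active means fitted half-maximal concentration within the tested dose range, moderate curve steepness, a statistically real signal drop, and little compound fluorescence or tag-binding interference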)
[2] = target: Cell division control protein 42 homolog (Homo sapiens) (UniProt P60953); assay: inhibition of fluorescent GTP binding to wildtype Cdc42 – biochemical, multiplex bead flow cytometry, Bodipy-FL-GTP, dose response (AID 1334;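 active means fitted half-maximal concentration within the tested range, moderate curve steepness, significant signal drop, and little compound fluorescence or bead-linkage interference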); settings: bead-based flow cytometry, Bodipy-FL-GTP binding to GST-Cdc42; at 100 µM (top of the series) unless noted
[3] = target: GTPase HRas (Homo sapiens) (UniProt P01112); assay: Ras wt fluorescent GTP loading blockade – biochemical, wildtype, multiplex bead flow cytometry, dose response (AID 1335;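 active means fitted half-maximal concentration within 10 nM to 100 µM, steepness 0.5 to 2, significant signal drop, low assay interference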); settings: bead-based flow cytometry, Bodipy-GTP binding to GST-Ras; at 100 µM (top of the series) unless noted
[4] = test system: Ras-related protein Rab-7a (dog), GTP binding; assay: blockers of fluorescent GTP binding to Rab7 – biochemical, wildtype, multiplex bead flow cytometry, dose response (AID 1336; call rule not given here)
[5] = target: Ras-related C3 botulinum toxin substrate 1 (Homo sapiens) (UniProt P63000); assay: inhibition of wildtype Rac1 nucleotide loading – biochemical, multiplex bead flow cytometry, dose response (AID 1340;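 active means dose curve with midpoint inside tested range, moderate steepness, plateau gap beyond fit error, low compound glow and bead-link interference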); settings: GST-Rac1 beads, Bodipy-FL-GTP binding; at 100 µM (top of the series) unless noted
[6] = target: GTPase HRas (Homo sapiens) (UniProt P01112); assay: blockade of GTP loading onto mutant Ras – biochemical, activated mutant, multiplex bead flow cytometry, dose response (AID 1341;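 active means dose-response curve with midpoint inside the tested range, moderate steepness, significant amplitude and little compound fluorescence or bead-attachment interference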;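 further: GST-tagged constitutively activated Ras mutant immobilized on beads and multiplexed with other GTPases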)
[7] = hit retest on RPL19A-GFP reporter strain – cell-based, S. cerevisiae, flow cytometry, cherry picks, mother/daughter gates, confirmation (AID 2270;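 active means GFP response below 50% of the DMSO control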); settings: 3 h, at 10 µM, stronger effect = lower value, 100 = same GFP as DMSO wells
[8] = yeast TOR pathway reporter LAP4-GFP change – cell-based, cherry picks, flow cytometry, mother/daughter gates, confirmation (AID 2271;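 active means GFP response above 150% of the DMSO control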;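 further: ratio of sample to DMSO plate mean so 100% equals DMSO level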); settings: S. cerevisiae LAP4-GFP strain, 3 h, at 10 µM, stronger effect = higher value, 100 means same as DMSO control
[9] = TOR pathway reporter MEP2-GFP, retest of hits – S. cerevisiae, flow cytometry GFP, cherry picks, confirmation (AID 2272;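 active means GFP response above 150% of the DMSO control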;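 further: ratio of well signal to plate DMSO mean so 100% equals DMSO level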); settings: S. cerevisiae MEP2-GFP strain, 3 h, at 10 µM, stronger effect = higher value
[10] = yeast AGP1-GFP fluorescence change, single-dose – cell-based, flow cytometry, S. cerevisiae, cherry picks, confirmation (AID 2273);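 further: median GFP channel fluorescence over the whole cell population gate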; settings: S. cerevisiae AGP1-GFP strain, 3 h, at 10 µM
[11] = TOR pathway CIT2 reporter hit retest – S. cerevisiae, GFP fusion, cherry picks, mother/daughter gates, confirmation (AID 2274); settings: S. cerevisiae CIT2-GFP strain, flow cytometry, 3 h, at 10 µM, stronger effect = higher value
[12] = measured here: daughter cell gate
[13] = measured here: mother cell gate
[14] = measured here: daughter cell gate response
[15] = measured here: mother cell gate response

Sequence of GTPase HRas (Homo sapiens) (P01112 whole entry, looked up): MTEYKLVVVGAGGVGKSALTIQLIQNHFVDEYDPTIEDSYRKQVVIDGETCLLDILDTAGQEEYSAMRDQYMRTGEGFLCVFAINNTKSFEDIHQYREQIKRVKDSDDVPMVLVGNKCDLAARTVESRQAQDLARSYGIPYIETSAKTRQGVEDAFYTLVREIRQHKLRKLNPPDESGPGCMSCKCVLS
Sequence of Cell division control protein 42 homolog (Homo sapiens) (P60953 whole entry, looked up): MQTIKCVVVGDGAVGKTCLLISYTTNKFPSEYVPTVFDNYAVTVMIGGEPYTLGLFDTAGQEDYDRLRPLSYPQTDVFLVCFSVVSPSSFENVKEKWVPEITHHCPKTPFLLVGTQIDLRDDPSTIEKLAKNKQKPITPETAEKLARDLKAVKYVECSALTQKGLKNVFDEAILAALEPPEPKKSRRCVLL

COC(=O)c1ccc2nc(Nc3nc4c(F)cc(F)cc4s3)sc2c1
outcome [1]: inactive | fluorescence, percent of control (lower = inhibition) [2]: 33.7% | GTP binding, percent of control [3]: 85.9% | outcome [4]: inactive | GTP binding signal, raw median fluorescence (lower = inhibition) (MCF (arbitrary fluorescence units)) [5]: 286 | outcome [6]: inactive | GFP response vs DMSO [7]: 98.2% (inactive) | GFP response vs DMSO [7, 12]: 97.3% | GFP response vs DMSO [7, 13]: 98.3% | GFP response relative to DMSO [8]: 91.2% (inactive) | GFP response relative to DMSO [8, 14]: 90.4% | GFP response relative to DMSO [8, 15]: 93% | GFP response vs DMSO [9]: 101% (inactive) | GFP response, % of DMSO [10]: 102% (inactive) | GFP response, % of DMSO [11]: 99.7% (inactive) | GFP response, % of DMSO [11, 12]: 98.4% | GFP response, % of DMSO [11, 13]: 98.7%

Cc1c(C(=O)N/N=C/c2ccc(O)c(Br)c2)sc(N)c1C#N
outcome [1]: inactive | fluorescence, percent of control (lower = inhibition) [2]: 27.1% | GTP binding, percent of control [3]: 64.7% | outcome [4]: inactive | GTP binding signal, raw median fluorescence (lower = inhibition) (MCF (arbitrary fluorescence units)) [5]: 151 | outcome [6]: inactive

CC(C)(C)C(=O)/C=c1\s/c(=C\c2ccc(-c3ccc([N+](=O)[O-])cc3)o2)c(=O)n1CC(=O)NC(N)=O
outcome [1]: inactive | fluorescence, percent of control (lower = inhibition) [2]: 99.6% | GTP binding, percent of control [3]: 141% | outcome [4]: inactive | GTP binding signal, raw median fluorescence (lower = inhibition) (MCF (arbitrary fluorescence units)) [5]: 256 | outcome [6]: inactive | GFP response vs DMSO [7]: 101% (inactive) | GFP response vs DMSO [7, 12]: 101% | GFP response vs DMSO [7, 13]: 101% | GFP response relative to DMSO [8]: 102% (inactive) | GFP response relative to DMSO [8, 14]: 99.7% | GFP response relative to DMSO [8, 15]: 103% | GFP response vs DMSO [9]: 112% (inactive) | GFP response, % of DMSO [10]: 101% (inactive) | GFP response, % of DMSO [11]: 99.7% (inactive) | GFP response, % of DMSO [11, 12]: 100% | GFP response, % of DMSO [11, 13]: 98.7%

COc1ccc(CCNc2cc(=O)[nH]c(N)n2)cc1
outcome [1]: inactive | fluorescence, percent of control (lower = inhibition) [2]: 34.1% | GTP binding, percent of control [3]: 48.2% | outcome [4]: inactive | GTP binding signal, raw median fluorescence (lower = inhibition) (MCF (arbitrary fluorescence units)) [5]: 94.3 | outcome [6]: inactive

COC(=O)n1c(=S)oc2cc(Cl)ccc21
outcome [1]: inactive | fluorescence, percent of control (lower = inhibition) [2]: 58.3% | GTP binding, percent of control [3]: 154% | outcome [4]: inactive | GTP binding signal, raw median fluorescence (lower = inhibition) (MCF (arbitrary fluorescence units)) [5]: 170 | outcome [6]: inactive | GFP response vs DMSO [7]: 106% (inactive) | GFP response vs DMSO [7, 12]: 93.9% | GFP response vs DMSO [7, 13]: 94.5% | GFP response relative to DMSO [8]: 126% (inactive) | GFP response relative to DMSO [8, 14]: 105% | GFP response relative to DMSO [8, 15]: 110% | GFP response vs DMSO [9]: 141% (inactive) | GFP response, % of DMSO [10]: 111% (inactive) | GFP response, % of DMSO [11]: 121% (inactive) | GFP response, % of DMSO [11, 12]: 98.3% | GFP response, % of DMSO [11, 13]: 100%

O=C1c2ccccc2-c2onc3ccc(Oc4ccccc4)c1c23
outcome [1]: inactive | fluorescence, percent of control (lower = inhibition) [2]: 27.9% | GTP binding, percent of control [3]: 46.3% | outcome [4]: inactive | GTP binding signal, raw median fluorescence (lower = inhibition) (MCF (arbitrary fluorescence units)) [5]: 183 | outcome [6]: inactive | GFP response vs DMSO [7]: 86.5% (inactive) | GFP response vs DMSO [7, 12]: 86.6% | GFP response vs DMSO [7, 13]: 85.9% | GFP response relative to DMSO [8]: 147% (inactive) | GFP response relative to DMSO [8, 14]: 136% | GFP response relative to DMSO [8, 15]: 150% | GFP response vs DMSO [9]: 113% (inactive) | GFP response, % of DMSO [10]: 84.3% (inactive) | GFP response, % of DMSO [11]: 95.2% (inactive) | GFP response, % of DMSO [11, 12]: 94.8% | GFP response, % of DMSO [11, 13]: 94.4%

CS(=O)(=O)N1N=C(c2ccccc2)CC1c1ccc2c(c1)OCO2 (centres undefined)
outcome [1]: inactive | fluorescence, percent of control (lower = inhibition) [2]: 112% | GTP binding, percent of control [3]: 120% | outcome [4]: inactive | GTP binding signal, raw median fluorescence (lower = inhibition) (MCF (arbitrary fluorescence units)) [5]: 247 | outcome [6]: inactive | GFP response vs DMSO [7]: 136% (inactive) | GFP response vs DMSO [7, 12]: 137% | GFP response vs DMSO [7, 13]: 135% | GFP response relative to DMSO [8]: 449% (active) | GFP response relative to DMSO [8, 14]: 466% | GFP response relative to DMSO [8, 15]: 439% | GFP response vs DMSO [9]: 1140% (active) | GFP response, % of DMSO [10]: 204% (active) | GFP response, % of DMSO [11]: 436% (active) | GFP response, % of DMSO [11, 12]: 437% | GFP response, % of DMSO [11, 13]: 413%

COc1cccc2sc(Nc3nc(-c4ccccn4)cs3)nc12
outcome [1]: inactive | fluorescence, percent of control (lower = inhibition) [2]: 34.8% | GTP binding, percent of control [3]: 80.4% | outcome [4]: inactive | GTP binding signal, raw median fluorescence (lower = inhibition) (MCF (arbitrary fluorescence units)) [5]: 194 | outcome [6]: inactive | GFP response vs DMSO [7]: 107% (inactive) | GFP response vs DMSO [7, 12]: 99.5% | GFP response vs DMSO [7, 13]: 96.6% | GFP response relative to DMSO [8]: 254% (active) | GFP response relative to DMSO [8, 14]: 201% | GFP response relative to DMSO [8, 15]: 240% | GFP response vs DMSO [9]: 124% (inactive) | GFP response, % of DMSO [10]: 104% (inactive) | GFP response, % of DMSO [11]: 96.5% (inactive) | GFP response, % of DMSO [11, 12]: 99.7% | GFP response, % of DMSO [11, 13]: 88%
